# Assay results taken from ChEMBL document CHEMBL2218924, “A broad activity screen in support of a chemogenomic map for kinase signalling research and drug discovery” (Biochem J, 2013).
# What was measured:
# [1] = target: Ribosomal protein S6 kinase alpha-1 (Homo sapiens) (UniProt Q15418); conditions: at 1 µM
# [2] = target: Ribosomal protein S6 kinase alpha-1 (Homo sapiens) (UniProt Q15418); conditions: at 10 µM
# [3] = target: Ribosomal protein S6 kinase alpha-3 (Homo sapiens) (UniProt P51812); conditions: at 1 µM
# [4] = target: Ribosomal protein S6 kinase alpha-3 (Homo sapiens) (UniProt P51812); conditions: at 10 µM
# [5] = target: Ribosomal protein S6 kinase alpha-2 (Homo sapiens) (UniProt Q15349); conditions: at 1 µM
# [6] = target: Ribosomal protein S6 kinase alpha-2 (Homo sapiens) (UniProt Q15349); conditions: at 10 µM
# [7] = target: Ribosomal protein S6 kinase alpha-6 (Homo sapiens) (UniProt Q9UK32); conditions: at 1 µM
# [8] = target: Ribosomal protein S6 kinase alpha-6 (Homo sapiens) (UniProt Q9UK32); conditions: at 10 µM
# [9] = target: Mitogen-activated protein kinase 14 (Homo sapiens) (UniProt Q16539); conditions: at 1 µM
# [10] = target: Mitogen-activated protein kinase 14 (Homo sapiens) (UniProt Q16539); conditions: at 10 µM
# [11] = target: Mitogen-activated protein kinase 11 (Homo sapiens) (UniProt Q15759); conditions: at 1 µM
# [12] = target: Mitogen-activated protein kinase 11 (Homo sapiens) (UniProt Q15759); conditions: at 10 µM
# [13] = target: T1, Mitogen-activated protein kinase 13 (Homo sapiens) (UniProt O15264); conditions: at 1 µM
# T1 sequence (whole entry): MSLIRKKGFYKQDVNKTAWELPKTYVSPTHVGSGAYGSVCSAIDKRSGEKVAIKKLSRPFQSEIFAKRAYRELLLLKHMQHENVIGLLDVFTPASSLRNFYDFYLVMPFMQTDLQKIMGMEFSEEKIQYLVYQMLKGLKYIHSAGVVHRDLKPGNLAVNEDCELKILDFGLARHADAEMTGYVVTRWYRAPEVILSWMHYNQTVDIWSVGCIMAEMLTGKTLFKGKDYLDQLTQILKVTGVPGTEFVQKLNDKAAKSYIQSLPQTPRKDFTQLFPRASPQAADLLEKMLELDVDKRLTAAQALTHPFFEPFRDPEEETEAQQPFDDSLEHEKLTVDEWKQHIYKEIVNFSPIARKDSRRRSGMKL
# [14] = target: T1, Mitogen-activated protein kinase 13 (Homo sapiens); conditions: at 10 µM
# [15] = target: T2, Serine/threonine-protein kinase Sgk1 (Homo sapiens) (UniProt O00141); conditions: at 1 µM
# T2 sequence (whole entry): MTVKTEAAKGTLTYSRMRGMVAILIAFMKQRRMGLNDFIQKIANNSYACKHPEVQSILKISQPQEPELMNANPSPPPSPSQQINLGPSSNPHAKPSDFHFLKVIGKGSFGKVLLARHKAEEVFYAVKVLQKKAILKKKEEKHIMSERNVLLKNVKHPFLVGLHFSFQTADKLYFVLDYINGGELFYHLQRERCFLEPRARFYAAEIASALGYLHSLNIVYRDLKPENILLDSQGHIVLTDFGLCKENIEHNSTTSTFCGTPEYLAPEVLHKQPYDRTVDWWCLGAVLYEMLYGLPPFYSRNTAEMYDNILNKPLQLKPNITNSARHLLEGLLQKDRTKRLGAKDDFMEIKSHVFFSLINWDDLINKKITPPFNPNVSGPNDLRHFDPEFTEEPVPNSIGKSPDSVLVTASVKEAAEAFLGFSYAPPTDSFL
# [16] = target: T2, Serine/threonine-protein kinase Sgk1 (Homo sapiens); conditions: at 10 µM
# [17] = target: T3, Serine/threonine-protein kinase Sgk2 (Homo sapiens) (UniProt Q9HBY8); conditions: at 1 µM
# T3 sequence (whole entry): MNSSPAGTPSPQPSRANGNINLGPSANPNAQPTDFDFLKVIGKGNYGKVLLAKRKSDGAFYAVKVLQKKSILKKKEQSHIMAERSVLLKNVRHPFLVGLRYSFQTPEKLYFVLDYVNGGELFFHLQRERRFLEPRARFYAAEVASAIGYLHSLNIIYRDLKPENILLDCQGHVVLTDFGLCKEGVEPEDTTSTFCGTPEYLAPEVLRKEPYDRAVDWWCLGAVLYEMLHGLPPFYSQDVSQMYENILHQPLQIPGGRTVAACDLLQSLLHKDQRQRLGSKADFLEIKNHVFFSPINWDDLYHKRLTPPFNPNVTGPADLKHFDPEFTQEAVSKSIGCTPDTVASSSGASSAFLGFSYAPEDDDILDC
# [18] = target: T3, Serine/threonine-protein kinase Sgk2 (Homo sapiens); conditions: at 10 µM
# [19] = target: T4, Serine/threonine-protein kinase Sgk3 (Homo sapiens) (UniProt Q96BR1); conditions: at 10 µM
# T4 sequence (whole entry): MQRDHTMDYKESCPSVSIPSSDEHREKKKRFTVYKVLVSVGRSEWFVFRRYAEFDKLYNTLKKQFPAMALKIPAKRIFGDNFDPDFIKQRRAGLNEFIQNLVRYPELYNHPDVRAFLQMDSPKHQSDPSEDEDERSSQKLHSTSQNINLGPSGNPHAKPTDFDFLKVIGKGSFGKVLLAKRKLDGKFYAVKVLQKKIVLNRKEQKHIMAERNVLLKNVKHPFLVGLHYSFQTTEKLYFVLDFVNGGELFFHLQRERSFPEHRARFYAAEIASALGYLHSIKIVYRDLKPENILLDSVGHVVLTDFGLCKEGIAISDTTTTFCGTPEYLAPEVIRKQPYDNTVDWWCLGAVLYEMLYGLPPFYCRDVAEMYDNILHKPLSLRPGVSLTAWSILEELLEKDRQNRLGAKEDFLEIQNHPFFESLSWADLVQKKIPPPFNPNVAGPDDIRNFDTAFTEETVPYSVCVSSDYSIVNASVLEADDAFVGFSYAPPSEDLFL
# [20] = target: Serine/threonine-protein kinase SIK1 (Homo sapiens) (UniProt P57059); conditions: at 1 µM
# Chain of Serine/threonine-protein kinase SIK1 (Homo sapiens) (P57059 whole entry): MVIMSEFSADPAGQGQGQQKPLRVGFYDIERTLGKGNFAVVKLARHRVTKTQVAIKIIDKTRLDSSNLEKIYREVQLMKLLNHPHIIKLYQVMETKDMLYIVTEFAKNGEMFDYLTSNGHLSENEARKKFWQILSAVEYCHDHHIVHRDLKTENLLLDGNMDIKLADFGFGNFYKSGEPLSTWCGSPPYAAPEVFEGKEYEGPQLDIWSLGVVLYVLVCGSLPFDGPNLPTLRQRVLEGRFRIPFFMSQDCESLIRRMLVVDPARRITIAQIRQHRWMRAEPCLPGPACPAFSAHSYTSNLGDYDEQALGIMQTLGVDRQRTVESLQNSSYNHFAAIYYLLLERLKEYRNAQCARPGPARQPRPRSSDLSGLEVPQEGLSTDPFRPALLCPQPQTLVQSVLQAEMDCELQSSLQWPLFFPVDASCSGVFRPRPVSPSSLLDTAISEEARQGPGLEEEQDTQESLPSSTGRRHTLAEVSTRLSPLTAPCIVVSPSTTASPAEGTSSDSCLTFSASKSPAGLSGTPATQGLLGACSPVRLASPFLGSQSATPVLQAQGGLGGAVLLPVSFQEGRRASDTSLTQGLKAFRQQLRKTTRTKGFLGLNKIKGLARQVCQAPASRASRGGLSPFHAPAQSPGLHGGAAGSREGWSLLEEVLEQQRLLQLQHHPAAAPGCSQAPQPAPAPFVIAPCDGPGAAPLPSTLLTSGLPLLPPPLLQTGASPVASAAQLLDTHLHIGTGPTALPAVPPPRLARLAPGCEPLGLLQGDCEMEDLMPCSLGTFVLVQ
# Chain of Ribosomal protein S6 kinase alpha-1 (Homo sapiens) (Q15418 whole entry): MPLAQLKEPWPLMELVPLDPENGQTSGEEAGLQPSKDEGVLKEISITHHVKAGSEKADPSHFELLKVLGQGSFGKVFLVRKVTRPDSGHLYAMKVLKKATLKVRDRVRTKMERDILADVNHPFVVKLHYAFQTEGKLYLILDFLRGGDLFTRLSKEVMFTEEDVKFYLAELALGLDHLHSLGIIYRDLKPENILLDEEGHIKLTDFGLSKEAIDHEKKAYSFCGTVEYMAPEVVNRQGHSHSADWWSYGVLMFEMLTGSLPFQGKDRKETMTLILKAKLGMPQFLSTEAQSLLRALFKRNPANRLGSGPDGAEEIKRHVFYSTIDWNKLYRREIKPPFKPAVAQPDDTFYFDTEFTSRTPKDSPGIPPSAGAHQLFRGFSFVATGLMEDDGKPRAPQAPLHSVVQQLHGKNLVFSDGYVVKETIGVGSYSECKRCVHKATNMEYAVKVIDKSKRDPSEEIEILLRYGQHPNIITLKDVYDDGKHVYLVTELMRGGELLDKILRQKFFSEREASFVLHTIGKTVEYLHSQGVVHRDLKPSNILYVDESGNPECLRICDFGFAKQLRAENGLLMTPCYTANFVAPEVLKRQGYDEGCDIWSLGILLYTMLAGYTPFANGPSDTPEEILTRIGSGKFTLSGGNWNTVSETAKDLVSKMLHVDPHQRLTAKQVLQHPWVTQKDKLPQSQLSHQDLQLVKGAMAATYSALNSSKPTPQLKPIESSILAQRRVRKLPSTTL
# Chain of Ribosomal protein S6 kinase alpha-3 (Homo sapiens) (P51812 whole entry): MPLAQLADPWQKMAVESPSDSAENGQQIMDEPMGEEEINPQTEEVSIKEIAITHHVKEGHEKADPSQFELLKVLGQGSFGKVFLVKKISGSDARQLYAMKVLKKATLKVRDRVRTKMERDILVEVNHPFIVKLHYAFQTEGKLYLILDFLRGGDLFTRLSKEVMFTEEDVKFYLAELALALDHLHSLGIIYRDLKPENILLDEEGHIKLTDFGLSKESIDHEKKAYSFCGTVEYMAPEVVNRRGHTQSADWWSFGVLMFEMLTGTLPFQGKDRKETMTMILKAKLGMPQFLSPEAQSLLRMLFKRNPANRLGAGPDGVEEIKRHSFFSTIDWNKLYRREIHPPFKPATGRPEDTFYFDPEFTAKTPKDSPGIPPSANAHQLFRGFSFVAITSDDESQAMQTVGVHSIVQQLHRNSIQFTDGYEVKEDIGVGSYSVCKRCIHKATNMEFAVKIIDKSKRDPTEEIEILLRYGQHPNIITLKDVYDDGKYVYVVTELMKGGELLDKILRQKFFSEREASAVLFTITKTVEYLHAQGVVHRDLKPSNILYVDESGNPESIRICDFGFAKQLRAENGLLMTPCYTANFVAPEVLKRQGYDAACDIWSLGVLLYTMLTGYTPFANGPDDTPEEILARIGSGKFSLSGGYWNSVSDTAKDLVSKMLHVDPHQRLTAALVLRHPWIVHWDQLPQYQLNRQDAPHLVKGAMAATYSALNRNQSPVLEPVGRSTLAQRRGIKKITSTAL
# Chain of Ribosomal protein S6 kinase alpha-6 (Homo sapiens) (Q9UK32 whole entry): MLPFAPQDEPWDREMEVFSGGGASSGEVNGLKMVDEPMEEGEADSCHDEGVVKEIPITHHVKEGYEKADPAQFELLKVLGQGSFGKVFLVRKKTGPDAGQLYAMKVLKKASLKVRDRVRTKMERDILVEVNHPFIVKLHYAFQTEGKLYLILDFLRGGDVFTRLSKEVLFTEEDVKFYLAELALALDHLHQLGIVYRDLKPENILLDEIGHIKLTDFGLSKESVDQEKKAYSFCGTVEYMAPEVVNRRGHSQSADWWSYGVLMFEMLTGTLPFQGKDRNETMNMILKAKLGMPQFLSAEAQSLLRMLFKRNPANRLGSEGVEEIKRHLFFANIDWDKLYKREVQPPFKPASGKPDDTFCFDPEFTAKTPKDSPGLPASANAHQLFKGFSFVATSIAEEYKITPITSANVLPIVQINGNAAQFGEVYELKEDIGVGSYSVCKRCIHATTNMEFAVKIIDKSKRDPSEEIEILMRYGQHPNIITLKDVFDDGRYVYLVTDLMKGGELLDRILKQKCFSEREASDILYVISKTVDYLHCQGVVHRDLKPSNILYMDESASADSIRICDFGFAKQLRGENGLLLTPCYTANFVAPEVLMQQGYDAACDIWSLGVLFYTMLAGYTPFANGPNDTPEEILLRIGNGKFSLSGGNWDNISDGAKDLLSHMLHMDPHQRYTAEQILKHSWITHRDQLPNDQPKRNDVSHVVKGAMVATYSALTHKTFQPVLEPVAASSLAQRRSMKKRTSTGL
# Chain of Mitogen-activated protein kinase 14 (Homo sapiens) (Q16539 whole entry): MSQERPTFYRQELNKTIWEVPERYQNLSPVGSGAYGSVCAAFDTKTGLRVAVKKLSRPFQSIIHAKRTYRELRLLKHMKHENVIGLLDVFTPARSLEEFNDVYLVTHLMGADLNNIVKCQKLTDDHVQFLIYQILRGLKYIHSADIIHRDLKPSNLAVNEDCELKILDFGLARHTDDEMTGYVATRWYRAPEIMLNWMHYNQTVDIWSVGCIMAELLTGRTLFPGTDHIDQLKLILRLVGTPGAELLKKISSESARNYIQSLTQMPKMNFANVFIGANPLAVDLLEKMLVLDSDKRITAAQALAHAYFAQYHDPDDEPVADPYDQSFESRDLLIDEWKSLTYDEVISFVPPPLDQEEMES
# Chain of Mitogen-activated protein kinase 11 (Homo sapiens) (Q15759 whole entry): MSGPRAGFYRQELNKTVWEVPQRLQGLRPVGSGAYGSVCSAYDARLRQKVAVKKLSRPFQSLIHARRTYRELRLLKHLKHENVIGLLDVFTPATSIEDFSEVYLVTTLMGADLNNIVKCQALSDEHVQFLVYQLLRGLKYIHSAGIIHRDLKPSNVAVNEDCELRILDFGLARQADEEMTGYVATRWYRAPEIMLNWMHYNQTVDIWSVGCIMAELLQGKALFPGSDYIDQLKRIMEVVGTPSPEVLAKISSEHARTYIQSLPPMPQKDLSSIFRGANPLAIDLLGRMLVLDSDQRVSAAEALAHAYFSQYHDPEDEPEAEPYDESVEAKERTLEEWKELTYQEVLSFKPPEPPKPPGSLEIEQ
# Chain of Ribosomal protein S6 kinase alpha-2 (Homo sapiens) (Q15349 whole entry): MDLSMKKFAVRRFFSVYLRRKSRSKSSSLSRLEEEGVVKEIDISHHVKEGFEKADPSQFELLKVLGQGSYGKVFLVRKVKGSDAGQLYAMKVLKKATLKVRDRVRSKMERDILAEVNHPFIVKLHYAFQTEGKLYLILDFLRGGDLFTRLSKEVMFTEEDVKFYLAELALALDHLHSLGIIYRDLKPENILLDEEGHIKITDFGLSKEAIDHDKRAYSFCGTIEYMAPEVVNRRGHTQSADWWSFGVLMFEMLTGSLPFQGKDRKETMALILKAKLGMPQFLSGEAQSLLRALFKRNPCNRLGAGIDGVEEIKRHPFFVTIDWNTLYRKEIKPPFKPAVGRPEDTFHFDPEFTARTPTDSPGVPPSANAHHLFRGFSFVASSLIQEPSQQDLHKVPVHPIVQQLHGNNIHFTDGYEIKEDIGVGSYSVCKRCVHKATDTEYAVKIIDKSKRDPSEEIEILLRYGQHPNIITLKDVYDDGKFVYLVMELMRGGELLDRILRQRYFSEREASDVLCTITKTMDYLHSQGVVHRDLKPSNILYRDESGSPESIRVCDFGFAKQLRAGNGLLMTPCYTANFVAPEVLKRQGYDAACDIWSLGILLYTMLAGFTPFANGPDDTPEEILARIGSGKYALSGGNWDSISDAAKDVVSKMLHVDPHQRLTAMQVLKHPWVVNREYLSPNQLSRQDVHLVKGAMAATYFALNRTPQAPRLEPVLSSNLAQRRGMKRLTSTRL
Compound,residual activity [1] [%],residual activity [2] [%],residual activity [3] [%],residual activity [4] [%],residual activity [5] [%],residual activity [6] [%],residual activity [7] [%],residual activity [8] [%],residual activity [9] [%],residual activity [10] [%],residual activity [11] [%],residual activity [12] [%],residual activity [13] [%],residual activity [14] [%],residual activity [15] [%],residual activity [16] [%],residual activity [17] [%],residual activity [18] [%],residual activity [19] [%],residual activity [20] [%]
CO[C@H]1C[C@@H]2CC[C@@H](C)[C@@](O)(O2)C(=O)C(=O)N2CCCC[C@H]2C(=O)O[C@H]([C@H](C)C[C@@H]2CC[C@@H](O)[C@H](OC)C2)CC(=O)[C@H](C)/C=C(\C)[C@@H](O)[C@@H](OC)C(=O)[C@H](C)C[C@H](C)/C=C/C=C/C=C/1C,110,112,44,55,102,90,105,112,72,83,97,103,110,95,93,213,124,149,148,101
CNc1cc2c(Nc3cccc(Br)c3)ncnc2cn1,115,59,110,71,87,38,101,74,83,77,98,93,110,95,81,75,111,79,96,43
O=[N+]([O-])c1ccc(-c2nc(-c3ccc(F)cc3)c(-c3ccncc3)[nH]2)cc1,101,104,60,62,103,97,91,83,1,2,5,3,102,99,81,104,120,94,95,130
CC(C)n1cnc2/c(=N/c3cccc(Cl)c3)nc(NCCO)[nH]c21,50,22,15,6,6,2,34,21,84,74,101,94,103,99,89,110,105,83,82,90
Ic1cccc(CSc2nnc(-c3ccncc3)o2)c1,55,46,39,28,30,24,97,100,90,79,102,92,104,94,71,64,84,78,81,92
Nc1ccc2ncnc(NCCc3ccc(Oc4ccccc4)cc3)c2c1,58,41,49,45,89,65,66,77,90,91,107,101,112,96,88,125,110,74,86,112
O=c1c2ccccc2[nH]c(=S)n1CCN1CCC(=C(c2ccc(F)cc2)c2ccc(F)cc2)CC1,113,61,79,50,119,100,114,91,97,104,103,102,102,89,92,43,90,88,72,95
CC#CC(=O)Nc1cc2c(Nc3ccc(F)c(Cl)c3)ncnc2cn1,113,101,104,107,99,96,116,105,91,98,90,86,107,96,95,106,100,77,88,81
CCOc1cc2ncnc(Nc3cccc(Br)c3)c2cc1OCC,100,72,102,40,90,48,92,46,57,13,94,50,91,90,107,89,68,60,73,83
O=Nc1c(-c2c(O)[nH]c3ccccc23)[nH]c2ccccc12,40,6,50,7,19,4,20,12,94,78,101,90,90,82,59,28,61,24,56,43
CC(=O)O/N=C1\C(=C2\C(=O)Nc3cc(Br)ccc32)Nc2ccccc21,105,59,40,28,71,34,74,89,88,85,94,100,99,89,69,56,83,48,65,57
O=C1c2ccccc2-[n+]2ccc3c([nH]c4ccccc43)c21,97,116,55,50,101,90,95,102,87,85,94,89,103,96,88,95,73,76,80,116
COc1ccc(CNc2nc(N(CCO)CCO)nc3c2ncn3C(C)C)cc1,90,59,31,22,11,5,84,56,96,89,100,92,100,105,73,116,107,80,85,93
Oc1n[nH]c2nnc(-c3c(-c4ccccc4)nn4ccccc34)cc12,114,111,96,86,90,78,91,106,93,85,94,91,96,96,69,86,96,80,81,109
COc1cc2ncnc(Nc3ccc(O)c(Br)c3)c2cc1OC,92,45,39,12,44,7,69,18,51,14,93,58,111,83,71,87,62,48,86,90
COc1ccc(S(=O)(=O)N(CCO)c2ccccc2CN(C)C/C=C/c2ccc(Cl)cc2)cc1,119,103,60,61,106,92,108,90,93,96,94,88,106,92,85,89,115,96,78,119
CCN(CC)CCCCN1c2ccccc2Oc2ccc(Cl)cc21,110,117,67,64,109,90,118,104,93,84,106,101,111,99,135,80,104,102,105,114
CN(C)c1ccc(/C=C2\C(=O)Nc3ccccc32)cc1,66,34,47,16,74,25,91,40,102,106,107,99,132,102,96,73,83,63,81,88
